# Source: PubChem (National Center for Advancing Translational Sciences (NCATS))
# Rows were chosen to be rich in hits. Some 12% of all compounds tested hit in one or more screens of this group.
# JMJD2A Tudor inh: blocks the human JMJD2A Tudor domain; Potency, µM (doses to about 114 µM), hits mostly inhibitors; hit rate 4.4% among 390,000; AlphaScreen JMJD2A-Tudor / H3K4me3 peptide binding; O75164; note: nearly all actives have a fitted effect of over 50% in size
# Sfp inh: inhibitors of Bacillus subtilis Sfp phosphopantetheinyl transferase. Potency, µM, usual class: inhibitors. AID 1490. hit rate 3.5% among 310,000. Biochemical Sfp PPTase activity, qHTS. Q9F4F7;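 note: the enzyme is Sfp with the accession as filed and its product quenches rhodamine fluorescence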
#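 With Hepes-Na pH 7.6 buffer containing 10 mM MgCl2, Sfp (15 nM) modified BHQ-2-YbbR (12.5 uM) using rhodamine-CoA (5 uM). Two reads 30 minutes apart at 525/598 nm yielded each well's rate.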
# HP1b chromo inh: blocks HP1-beta chromodomain binding to methylated histone tails; Potency, µM (top dose mostly 114 µM), actives largely listed as inhibitors; AlphaScreen HP1-beta / biotin-H3K9me3 peptide binding; hit rate 0.56% among 390,000; note: nearly all actives have a fitted effect of over 70% in size
# Target sequence (P83916 whole entry, looked up): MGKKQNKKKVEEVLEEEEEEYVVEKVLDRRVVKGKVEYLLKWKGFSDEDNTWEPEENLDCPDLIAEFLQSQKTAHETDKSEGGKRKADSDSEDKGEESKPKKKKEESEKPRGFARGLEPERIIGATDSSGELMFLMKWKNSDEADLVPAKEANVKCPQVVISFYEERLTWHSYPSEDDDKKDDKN
#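 AlphaScreen: HP1-beta (50 nM) preformed 30 min with biotin-H3(1-18)K9me3 peptide (50 nM) in PBS pH 7.4, 0.01% Tween-20. Compound added for 30 min at RT, then streptavidin donor/nickel chelate acceptor beads (10 ug/mL) for 30 min.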
# G9a block: inhibitors of human histone lysine methyltransferase G9a; Q96KQ7; G9a H3K9 monomethylation, AlphaScreen, 2 h; Potency, µM (series often up to 102 µM), usual class: inhibitors; hit rate 8.8% among 350,000; note: nearly all actives have a fitted effect of over 75% in size
# Target sequence (Q96KQ7 913-1193 limits assumed): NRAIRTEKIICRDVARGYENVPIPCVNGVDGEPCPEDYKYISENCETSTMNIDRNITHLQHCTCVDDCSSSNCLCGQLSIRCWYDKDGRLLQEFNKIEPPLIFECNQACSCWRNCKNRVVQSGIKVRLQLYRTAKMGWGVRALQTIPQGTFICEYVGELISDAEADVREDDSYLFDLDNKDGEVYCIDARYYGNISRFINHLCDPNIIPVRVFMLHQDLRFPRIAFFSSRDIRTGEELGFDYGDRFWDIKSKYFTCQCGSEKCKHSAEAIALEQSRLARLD
#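 AlphaScreen read-out: biotin-H3K9 peptide (500 nM) methylation by 20 nM enzyme with 20 uM SAM, 2 h at room temperature after 15 min compound preincubation; anti-monomethyl H3K9 antibody plus donor/acceptor beads, 10 min dark.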
# BAZ2B inh: BAZ2B (human) inhibition | hit rate 4.4% among 360,000 | AlphaScreen BAZ2B-H3K14Ac peptide displacement | Q9UIF8 | Potency, µM (highest dose often 114 µM), most hits filed as inhibitors; note: nearly all actives have a fitted effect of over 60% in size
#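 AlphaScreen displacement: compounds (up to 110uM) incubated 30 min at room temperature with a preformed 50 nM BAZ2B/50 nM biotinylated H3K14Ac peptide complex in PBS pH 7.4 with Tween-20. Donor and acceptor beads at 10 ug/mL final added, 20 min light-protected before reading.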
# A number is an active result; i = inactive; ? = inconclusive; nt = no result given; [ ] = remark or other dose. Calls come from the whole dose curve; as a rule, active = well fitted curve in the direction sought with a large enough effect; inconclusive = small, poorly fitted or top-dose-only effect, or another doubt; inactive = no such curve, though single readings can be large; an effect the other way counts as inactive or inconclusive.
SMILES,JMJD2A Tudor inh,Sfp inh,HP1b chromo inh,G9a block,BAZ2B inh
CC1=NOC(=O)/C1=C/c1ccc(N(C)C)cc1,i,i,i,?,i
CC(=O)Nc1c(C)nn(-c2ccccc2)c1N1CCC(C(=O)NCc2ccccc2Cl)CC1,i,nt,i,i,i
Cc1ccccc1NC(=S)NC(NC(=O)c1ccco1)C(Cl)(Cl)Cl (stereo not given),i,i,i,?,i
CCN(CC)S(=O)(=O)c1cccc(C(=O)OCC(=O)N2CC(=O)Nc3ccccc32)c1,i,i,i,20µM,i
COc1cc(/C=N/Nc2nnc3c(n2)[nH]c2ccccc23)ccc1O,?,56µM,i,?,i
CCOc1ccc(NC(=S)N/N=C(\C)Cc2ccc(OC)cc2)cc1,7.1µM,i,i,?,?
O=C(/C=C/c1ccco1)NCCc1ccccc1,i,i,i,45µM,i
Clc1ccc(CSc2nnc(-c3ccccn3)n2Cc2ccco2)c(Cl)c1,?,50.1µM,i,50.1µM,i
O=C(c1ccc(F)cc1)N1CCOCC1,i,i,i,i,i
Oc1cccc(C2c3[nH]c4ccccc4c3CCN2Cc2ccc3c(c2)CCO3)c1 (stereo not given),56.2µM,i,i,i,44.7µM
c1ccc(-c2ccccc2OCCOCCN2CCc3ccccc3C2)cc1,i,i,i,i,i
CCOC(=O)CSc1nnc(Cc2ccc(OC)cc2)n1-c1ccccc1,45µM,i,i,7.9µM,i
CC(C)C[C@@H](CNCC(=O)[C@H](C)NC(=O)c1[nH]cnc1C(=O)N[C@@H](C)CN)NC(=O)c1nc[nH]c1C(=O)N[C@@H](CO)C(=O)O,89.1µM,nt,i,nt,nt
c1ccc(-c2sc3ccccc3c2-c2ccc(OCCN3CCCCC3)cc2)cc1,i,nt,i,nt,nt
Cc1cc(C)cc(C(=O)n2cnnc2N)c1,i,i,i,?,i
COc1ccccc1OCCNC(=O)C1CC(=O)N(Cc2ccccc2)C1 (stereo not given),i,nt,i,i[12.7 µM],i
CN1CCCN(Cc2ccccc2Br)CC1,0.891µM,79.4µM,?,22.4µM,?
O=C1C(Nc2ccccc2)=C(NS(=O)(=O)c2ccccc2)C(=O)c2ccccc21,i,i,i,i,i
COc1ccc(C(=O)COC(=O)CN2C(=O)C3C4CCC(C4)C3C2=O)cc1 (stereo not given),50.1µM,i,i,i,i
COc1ccc(/C=C2\SC(=S)N(CCCC(=O)N3CCOCC3)C2=O)cc1,50µM,nt,i,nt,nt
N#CC1=C2SCN(Cc3ccco3)CN2C(=O)CC1c1cccc2ccccc12 (stereo not given),56µM,1.4µM,?,0.89µM,?
CC(=O)Nc1ccc(CNC(=O)C[N+]2(C)CCOCC2)cc1,i,i,i,i[0.501 µM],i
COCCCNC(=O)CN(c1ccc(OC)cc1)S(=O)(=O)c1ccc(NC(C)=O)cc1,i,i,i,i[12.7 µM],i
CCN(c1ccccc1)S(=O)(=O)c1ccc(OC)c(NC(=O)COc2ccc(C(C)=O)cc2)c1,i,nt,i,56.2µM,i
N#C/C(C(=O)Nc1ccc(Cl)cc1)=C(/S)Nc1ccccc1,20µM,0.79µM,?,1.6µM,20µM
SMILES,JMJD2A Tudor inh,Sfp inh,HP1b chromo inh,G9a block,BAZ2B inh
CC12CCCC(O)(C1)C1CC(C)(C)C1CC2 (stereo not given),nt,i,nt,nt,nt
O=C(Oc1cccc2cccnc12)c1cccc([N+](=O)[O-])c1,50µM,i,i,i,16µM
CC(=O)N1CCN(c2ccc(NCc3ccc(C)cc3)cc2)CC1,?,39.8µM,i,12.6µM,44.7µM
Cc1nnnn1/C(=C\c1ccccc1)C(=O)OCC(=O)NC1CCCCC1,i,nt,i,50µM,i
COc1cccc(CNC(=O)N2CCN(S(=O)(=O)c3ccc(Cl)cc3)CC2)c1,i,i,i,i,i
CCOC(=O)/C=c1\s/c(=C(\C#N)C(N)=O)n(-c2ccccc2)c1=O,i,i,i,?,i
Cc1nn(C)c(C)c1CCC(=O)N1CCCC(N2CCN(c3ccc(F)cc3)CC2)C1 (stereo not given),i,i,i,?,i
C=CCn1cc(C(=O)NCCCOC)c(=O)c2cc(S(=O)(=O)N3CCC(C)CC3)ccc21,i,nt,i,nt,nt
CCCc1nc2sc3ccccc3c(=O)c2c(=O)n1Cc1ccco1,i,28µM,i,?,?
O=S(=O)(Nc1nc2c(s1)CCCC2)c1ccc(F)cc1,i,i,i,10µM,i
Cn1c(-c2ccc([N+](=O)[O-])cc2)nc2ccccc21,i,i,i,i,i
COc1ccc(C(=O)c2cn(Cc3ccccc3F)c3ccc(F)cc3c2=O)cc1,i,nt,i,i,79µM
COc1cc(/C=N/NC(=O)c2nc3ccccn3c2C)cc(OC)c1O,i,i,i,16µM,i
Cc1ccc(S(=O)(=O)N2CCCc3cc(NS(=O)(=O)c4cccc(Cl)c4)ccc32)cc1,i,nt,i,i,i
O=C1NC(C(=O)O)=CC(c2ccc([N+](=O)[O-])cc2)N1 (stereo not given),18µM,8.9µM,i,8.9µM,?
COc1ccc(-n2c(COc3ccccc3)nnc2SCC(N)=O)cc1,i,i,i,45µM,i
Cc1ccc(Nc2cc(C)nc3nc(Cc4ccc(Cl)cc4)nn23)cc1,i,nt,i,i,i
O=C(Cc1cccs1)N/N=C/c1ccccn1,?,?,i,1.4µM,i
CCSc1ccc(-c2nn(-c3ccccc3)cc2/C=C(/C#N)C(=O)NCCCOC)cc1,i,i,i,i,i
O=S(=O)(c1ccc2ccccc2c1)N1CCN(C2CCN(Cc3ccccc3)CC2)CC1,0.89µM,?,i,5µM,28µM
CC(=O)c1ccc(S(=O)(=O)Nc2c(C)nn(C)c2C)cc1,i,nt,i,44.7µM,i
Clc1ccc(CN2CCC(Cc3ccccc3)CC2)cc1,20µM,?,?,4.47µM,31.6µM
Cc1nn(Cc2cccc(Oc3ccccc3)c2)c(C)c1NC(=O)NC12CC3CC(CC(C3)C1)C2,i,i,i,i,i
Cc1ccccc1OCC(=O)NN1Cc2ccccc2C1=N,i[11.4 µM],i,i,i,i
CCOC(=O)/C(=C\c1ccc(Cl)cc1)c1nc2sc(C)c(C)c2c(=O)[nH]1,?,40µM,?,25µM,i
O=C(COC(=O)/C=C/c1ccccc1)NC(=O)NC1CCCCC1,i,nt,i,nt,nt
O=[N+]([O-])c1ccc(S(=O)(=O)NCC2COc3ccccc3O2)cc1 (stereo not given),i,i,i,i,?
O=C1C=C(Nc2ccccc2)c2ccccc2C1=O,i,i,?,39.8µM,?
C=CCn1c(=O)c(CCC(=O)Nc2ccc(N3CCOCC3)cc2)nc2cc(C(F)(F)F)ccc21,35µM,i,i,nt,i
